The whole screen tested about 59,000 compounds, of which about 6,200 (11%) were called active. About 9% were inconclusive and are not listed. Cut-off read from the data, not from the text of the source: active = max dye-equivalent concentration above about 10 nM; inconclusive = mostly about 1.1 nM to 9.6 nM; inactive = weaker than that. Only a selection was taken, and actives are over-represented in it overall. More than one record can exist for a structure, and the calls need not agree.
Assay: qHTS Assay for Spectroscopic Profiling in 4-MU Spectral Region
Conditions: compound autofluorescence, 340/450 nm, 4-MU equivalents; active compounds read high
From the text: NIH Molecular Libraries Screening Centers Network [MLSCN] NIH Chemical Genomics Center [NCGC] […] Occasionally, the artifactual effect may originate from the compounds own spectral or other biophysical properties which generally tend to track its assay concentration. Pre-screening/profiling the library with respect to the compounds spectral properties should help one exclude false positives early on. While the most informative fluorescent profiling data set is obtained by performing a full excitation and emission scan of each well by using a monochromator-based plate reader, such an approach is practical only on a very limited scale as scanning each well requires long time. An alternative approach, applied here, is to perform plate reader scans using selected excitation and emission wavelength pairs to generate a multidimensional relational database that correlates compound concentration and the respective relative fluorescence intensity at a given wavelength set. A standard curve of 4-methylumbelliferone (4-MU) present on each plate as six-point concentration series, was used to compute a normalized fluorescence response, termed dye-equivalent concentration, for each compound at each concentration.
NCGC Assay Protocol Summary: Buffer: 100 mM Tris buffer, pH 8.0 Dye standard plate: The wells in columns 1 through 4 of a Kalypsys polypropylene 1536-well compound plate were filled with standard solutions of fluorophore corresponding to the spectral region of interest. Solutions of 4-MU were placed in the following wells: A1, B1: 3 mM, A2, B2: 300 uM, A3, B3: 30 uM, A4, B4: zero (DMSO), C1, D1: 3 uM, C2, D2: 900 nM, C3, D3: 300 nM, C4, D4: zero (DMSO). Assay Steps: Six uL of buffer were dispensed to 1536-well Greiner black plates. Compounds and dye standards (23 nL) were transferred via Kalypsys PinTool. The plates were incubated for 15 min at room temperature, and then read on ViewLux (Perkin-Elmer) High-throughput CCD imager using 340 nm and 450 nm excitation and emission filter set. Keywords: NIH Roadmap, MLSCN, MLI, MLSMR, qHTS, NCGC, Fluorescent Profiling, 4MU, 4-MU

SMILES	max dye-equivalent concentration	outcome
CC(=O)O[C@H]1CC[C@@]2(C)[C@@H](CC[C@H]3[C@H]2CC(=O)[C@]2(C)[C@@H]3C[C@@H](N3CC3)[C@H]2C(C)=O)C1	inactive	
CS(=N)(=O)CC[C@H](N)P(=O)(O)O (stereo partly specified)	inactive	
COc1ccc(C2NCc3ccc4c(c3-n3cccc32)OCO4)cc1OC (stereo unspecified)	inactive	
NCCc1ccc(S(=O)(=O)F)cc1	inactive	
C[C@]12CC[C@H](O)CC1=CC[C@@H]1[C@H]2CC[C@]2(C)C(=O)CC[C@H]12	inactive	
c1csc(CN2CC3(CCNCC3)C2)n1	inactive	
C[C@]12CC[C@H](O)C[C@@H]1CC[C@H]1[C@H]2CC[C@]2(C)C(=O)CC[C@@H]12	69 nM (active)	inactive
CC(C)(O)[C@H]1[C@H]2OC(=O)[C@@H]1[C@]1(O)C[C@H]3O[C@]34C(=O)O[C@H]2[C@]14C	inactive	
O=C(c1cc2nc(-c3ccccc3)cc(-c3ccccc3)n2n1)N1CCC2(CC1)OCCO2	64 nM (active)	
C[N+]1(C)C2CC(OC(=O)C(CO)c3ccccc3)CC1[C@@H]1O[C@H]21 (stereo partly specified)	inactive	
CC(C)(O)/C=C\C(=O)[C@](C)(O)[C@H]1[C@H](O)C[C@]2(C)[C@@H]3CC=C4[C@@H](C=C(O)C(=O)C4(C)C)[C@]3(C)C(=O)C[C@@]12C	inactive	
CCN(CC)CCn1ncc2c(N)ncnc21	inactive	
CSC1=NP(=S)(SC)N(C)c2nc3n(c21)CCC3 (stereo unspecified)	22 nM (active)	
C[C@H]1CC[C@@]2(NC1)O[C@@H]1C[C@H]3[C@@H]4CC=C5C[C@@H](O)CC[C@]5(C)[C@@H]4CC[C@]3(C)[C@@H]1[C@@H]2C	inactive	
CC[C@@](O)(C(=O)O)c1cc2n(c(=O)c1CO)Cc1cc3ccccc3nc1-2	840 nM (active)	
CC(=O)NBr	inactive	
CC(C)CCC1(CCN)C(=O)NC(=O)NC1=O	inactive	
NCCc1c[nH]c2ccc(O)cc12	inactive	
C[C@@]12CC[C@H]3[C@@H](CC[C@]4(O)C[C@H](O)CC[C@@]34C=O)[C@]1(O)CC[C@@H]2C1=CC(=O)OC1	inactive	
CCNC[C@H](O)c1cccc(O)c1	inactive	
O=C(O)C(=O)Cc1ccc2c(c1)OCO2	inactive	
CC[C@]1(O)C(=O)OCc2c1cc1n(c2=O)Cc2cc3ccccc3nc2-1	2300 nM (active)	
NC(=O)c1ccc(OC[C@H](O)CN2CC=C(c3ccc(F)cc3)CC2)cc1	inactive	
CC(=O)c1c(O)c(C)c(O)c(Cc2c(O)c3c(c(C(=O)/C=C\c4ccccc4)c2O)OC(C)(C)C=C3)c1O	inactive	
c1ccc(CN2CC[C@@]3(CCCNC3)C2)cc1	11 nM (active)	

SMILES	max dye-equivalent concentration	outcome
Cc1ccc(S(=O)(=O)O[C@H]2CN3CCC2CC3)cc1	inactive	
N[C@H](C(=O)O)c1cc(=O)[nH]o1	inactive	
O=C1C2CCN(CC2)C1(CO)CO	inactive	
CN1[C@@H]2CC[C@H]1CC(OC(=O)c1cc(Cl)cc(Cl)c1)C2 (stereo partly specified)	inactive	
CC1=CC(=O)C2=C(C)C[C@H](O)[C@@H]3[C@@H](OC(=O)[C@H]3C)[C@H]12	inactive	
CCN1c2nc3c(C)cccn3c(=O)c2CC2(C(=O)N(C)C(=O)N(C)C2=O)C1C (stereo unspecified)	29 nM (active)	
CCN1C[C@@]2(COC)CC[C@H](OC)[C@]34[C@@H]1[C@]1(OCO[C@@]15C[C@@H](OC)C1C[C@H]3[C@H]5[C@@H]1OC)[C@H](O)[C@@H]24	inactive	
O=C(c1cc(-c2ccncc2)nc2ccccc12)N1CCC2(CC1)OCCO2	inactive	
NCC[Se][Se]CCN	inactive	
COC(=O)C(O)(c1ccc(NC(=O)c2ccco2)c(OC)c1)C(F)(F)F (stereo unspecified)	inactive	
Cc1cccc(-n2c(C)nc3cc(C(=O)N4CCC5(CC4)OCCO5)ccc32)c1	inactive	
COc1cc(C[C@H](C)N)c(OC)cc1I	inactive	
CCN1C[C@]2(C)CC[C@H](O)[C@@]34[C@@H]5CC6[C@@H](OC)C[C@@](O)([C@@H]5[C@@H]6O)[C@H](C[C@@H]23)[C@H]14	inactive	
C/C(CCc1c[nH]c2ccccc12)=N\O	13 nM (active)	
c1ccc(N2CC[C@@]3(CCCNC3)C2)nc1	inactive	
CN1CCN(C(=O)O[C@@H]2c3nccnc3C(=O)N2c2ccc(Cl)cn2)CC1	inactive	
CCOC(=O)c1c(N)n(Cc2ccccc2)c2nc3ccccc3nc12	1100 nM (active)	
C[C@H](Br)C(=O)N[C@H](CO)C(=O)O	inactive	
c1csc(CN2CCCC3(CCNCC3)C2)n1	inactive	
CCOC(=O)c1c(-c2ccccc2)oc2ccc(OC(=O)N(C)C)cc12	50 nM (active)	
NC[C@H](O)c1ccc(O)cc1	inactive	
C=CCN1C(=O)C2(C(C(=O)OCC)=C(N)Oc3c2c(=O)oc2ccccc32)c2ccccc21 (stereo unspecified)	inactive	
c1ccc2c(c1)[I+]c1ccccc1-2	inactive	
C[C@@]12CC[C@H](O)C[C@@H]1CC[C@@H]1[C@@H]2CC[C@@]2(C)[C@@H](C3=CC(=O)OC3)[C@H](O)C[C@]12O	inactive	
O=C(Nc1cccc(F)c1)N1CC[C@@]2(CCCN(C(=O)Oc3ccccc3)C2)C1	inactive	

From PubChem BioAssay AID589 (National Center for Advancing Translational Sciences (NCATS), 2007)
